Measured values: PubChem BioAssay AID1159580 (chemical genetic matrix, 2015)
The campaign covered roughly 5,500 compounds. About 2,000 (36%) were called active. Roughly 18% stayed inconclusive and do not appear here. Rule as the data show it: active = normalized growth mostly below about 0.91 (no sharp cut-off); inconclusive = no clear call, values can overlap the other calls; inactive = mostly above about 0.92. The list shows a part of the results.

Experiment: chemical genetic growth profiling, strain panel (AID 1159580);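 also: tested at 20 µM; growth read once vehicle control cultures reached saturation at 30 °C; 1 = growth at the plate median or of vehicle wells; lower values mean less growth of the strain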
Details: growth OD

Measured: normalized growth

CC(=O)Oc1ccc(C(c2ccc(OC(C)=O)cc2)c2ccccn2)cc1
inactive: S. cerevisiae deletion strains, locus YJR075W, strain HOC1, stronger effect = lower value 0.978 | S. cerevisiae deletion strains, locus YKL009W, strain mrt4, stronger effect = lower value 0.985 | S. cerevisiae deletion strains, locus YKL068W, stronger effect = lower value 1 | S. cerevisiae deletion strains, locus YKL085W, strain MDH1 (second series), stronger effect = lower value 0.986 | S. cerevisiae deletion strains, locus YKL085W, strain MDH1, stronger effect = lower value 0.986 | S. cerevisiae deletion strains, locus YKL160W, strain elf1, stronger effect = lower value 1.03 | S. cerevisiae deletion strains, locus YKL190W, strain CNB1, stronger effect = lower value 0.989 | S. cerevisiae deletion strains, locus YKR001C, strain vps1, stronger effect = lower value 0.984 | S. cerevisiae deletion strains, locus YKR026C, strain gcn3, stronger effect = lower value 1.01 | S. cerevisiae deletion strains, locus YKR091W, strain srl3, stronger effect = lower value 1.02 | S. cerevisiae deletion strains, locus YLL001W, strain dnm1, stronger effect = lower value 1.01 | S. cerevisiae deletion strains, locus YLL026W, stronger effect = lower value 1.02 | S. cerevisiae deletion strains, locus YLL041C, strain sdh2, stronger effect = lower value 1.03 | S. cerevisiae deletion strains, locus YLR027C, strain aat2, stronger effect = lower value 1.02 | S. cerevisiae deletion strains, locus YLR039C, strain RIC1, stronger effect = lower value 0.986 | S. cerevisiae deletion strains, locus YLR058C, strain SHM2, stronger effect = lower value 0.984 | S. cerevisiae deletion strains, locus YLR102C, strain apc9, stronger effect = lower value 0.995 | S. cerevisiae deletion strains, locus YLR113W, strain HOG1, stronger effect = lower value 0.953 | S. cerevisiae deletion strains, locus YLR221C, strain rsa3, stronger effect = lower value 1.02 | S. cerevisiae deletion strains, locus YLR258W, strain gsy2, stronger effect = lower value 1.03 | S. cerevisiae deletion strains, locus YLR262C, strain YPT6 (second series), stronger effect = lower value 1.01 | S. cerevisiae deletion strains, locus YLR262C, strain YPT6, stronger effect = lower value 0.969 | S. cerevisiae deletion strains, locus YLR268W, strain sec22, stronger effect = lower value 0.992 | S. cerevisiae deletion strains, locus YLR320W, strain mms22, stronger effect = lower value 1 | S. cerevisiae deletion strains, locus YLR330W, strain CHS5, stronger effect = lower value 0.988 | S. cerevisiae deletion strains, locus YLR342W, strain FKS1 (second series), stronger effect = lower value 1.02 | S. cerevisiae deletion strains, locus YLR342W, strain FKS1, stronger effect = lower value 1.01 | S. cerevisiae deletion strains, locus YLR357W, strain rsc2, stronger effect = lower value 1.08 | S. cerevisiae deletion strains, locus YLR370C, strain arc18, stronger effect = lower value 1.03 | S. cerevisiae deletion strains, locus YLR371W, strain rom2, stronger effect = lower value 0.983 | S. cerevisiae deletion strains, locus YLR384C, strain iki3, stronger effect = lower value 1.02 | S. cerevisiae deletion strains, locus YLR418C, strain cdc73, stronger effect = lower value 0.999 | S. cerevisiae deletion strains, locus YML016C, strain PPZ1, stronger effect = lower value 0.981 | S. cerevisiae deletion strains, locus YML032C, strain rad52, stronger effect = lower value 0.998 | S. cerevisiae deletion strains, locus YML120C, strain ndi1, stronger effect = lower value 1 | S. cerevisiae deletion strains, locus YML124C, strain tub3, stronger effect = lower value 0.992 | S. cerevisiae deletion strains, locus YMR058W, strain fet3, stronger effect = lower value 1.01 | S. cerevisiae deletion strains, locus YMR078C, strain ctf18, stronger effect = lower value 0.985 | S. cerevisiae deletion strains, locus YMR125W, strain sto1, stronger effect = lower value 1.02 | S. cerevisiae deletion strains, locus YMR129W, stronger effect = lower value 1.02 | S. cerevisiae deletion strains, locus YMR205C, strain PFK2, stronger effect = lower value 0.985 | S. cerevisiae deletion strains, locus YMR223W, strain ubp8, stronger effect = lower value 0.987 | S. cerevisiae deletion strains, locus YMR231W, strain pep5, stronger effect = lower value 1.02 | S. cerevisiae deletion strains, locus YMR263W, strain SAP30, stronger effect = lower value 0.963 | S. cerevisiae deletion strains, locus YMR307W, strain GAS1, stronger effect = lower value 0.934 | S. cerevisiae deletion strains, locus YNL067W, strain RPL9B, stronger effect = lower value 0.965 | S. cerevisiae deletion strains, locus YNL071W, strain lat1, stronger effect = lower value 1.01 | S. cerevisiae deletion strains, locus YNL183C, strain NPR1, stronger effect = lower value 0.928 | S. cerevisiae deletion strains, locus YNL209W, strain ssb2, stronger effect = lower value 1 | S. cerevisiae deletion strains, locus YNL233W, strain BNI4, stronger effect = lower value 0.971 | S. cerevisiae deletion strains, locus YNL248C, strain rpa49, stronger effect = lower value 1.03 | S. cerevisiae deletion strains, locus YNL250W, strain rad50, stronger effect = lower value 0.98 | S. cerevisiae deletion strains, locus YNL271C, strain bni1, stronger effect = lower value 0.985 | S. cerevisiae deletion strains, locus YNL298W, strain CLA4, stronger effect = lower value 0.989 | S. cerevisiae deletion strains, locus YNL307C, strain MCK1, stronger effect = lower value 0.989 | S. cerevisiae deletion strains, locus YNL322C, strain KRE1 (second series), stronger effect = lower value 1.01 | S. cerevisiae deletion strains, locus YNL322C, strain KRE1, stronger effect = lower value 1 | S. cerevisiae deletion strains, locus YNR049C, strain mso1, stronger effect = lower value 1.01 | S. cerevisiae deletion strains, locus YNR052C, strain pop2, stronger effect = lower value 0.997 | S. cerevisiae deletion strains, locus YOL012C, strain htz1 1.18 | S. cerevisiae deletion strains, locus YOL147C, strain pex11, stronger effect = lower value 0.979 | S. cerevisiae deletion strains, locus YOR001W, strain rrp6, stronger effect = lower value 0.973 | S. cerevisiae deletion strains, locus YOR061W, strain CKA2, stronger effect = lower value 0.995 | S. cerevisiae deletion strains, locus YOR069W, strain VPS5, stronger effect = lower value 0.989 | S. cerevisiae deletion strains, locus YOR070C, strain gyp1, stronger effect = lower value 1 | S. cerevisiae deletion strains, locus YOR080W, strain dia2, stronger effect = lower value 1.02 | S. cerevisiae deletion strains, locus YOR083W, strain WHI5, stronger effect = lower value 1.02 | S. cerevisiae deletion strains, locus YOR106W, strain vam3, stronger effect = lower value 1.05 | S. cerevisiae deletion strains, locus YOR136W, strain idh2, stronger effect = lower value 0.975 | S. cerevisiae deletion strains, locus YOR144C, strain elg1, stronger effect = lower value 0.984 | S. cerevisiae deletion strains, locus YOR184W, strain ser1, stronger effect = lower value 1.01 | S. cerevisiae deletion strains, locus YOR231W, strain MKK1, stronger effect = lower value 0.974 | S. cerevisiae deletion strains, locus YOR265W, strain rbl2, stronger effect = lower value 1 | S. cerevisiae deletion strains, locus YOR270C, strain vph1, stronger effect = lower value 1.02 | S. cerevisiae deletion strains, locus YOR290C, strain snf2, stronger effect = lower value 1.04 | S. cerevisiae deletion strains, locus YOR316C, strain cot1, stronger effect = lower value 0.984 | S. cerevisiae deletion strains, locus YPL051W, strain arl3, stronger effect = lower value 1.01 | S. cerevisiae deletion strains, locus YPL078C, strain atp4, stronger effect = lower value 1.01 | S. cerevisiae deletion strains, locus YPL106C, strain sse1, stronger effect = lower value 1.03 | S. cerevisiae deletion strains, locus YPL240C, strain hsp82, stronger effect = lower value 1.02 | S. cerevisiae deletion strains, locus YPL241C, strain CIN2, stronger effect = lower value 0.996 | S. cerevisiae deletion strains, locus YPL256C, strain CLN2, stronger effect = lower value 1 | S. cerevisiae deletion strains, locus YPR119W, strain clb2, stronger effect = lower value 0.996 | S. cerevisiae deletion strains, locus YPR141C, strain kar3, stronger effect = lower value 0.974 | S. cerevisiae deletion strains, locus YPR163C, strain tif3, stronger effect = lower value 0.996 | S. cerevisiae deletion strains, locus YPR167C, strain met16, stronger effect = lower value 0.989 | S. cerevisiae deletion strains, strain wtn01, stronger effect = lower value 1.01 | S. cerevisiae strains, strain wild type, stronger effect = lower value 1
